An excerpt weighted towards active compounds, which were near 2.9% of everything screened.
PAFAH2 inh: inhibitors of human PAFAH2; Q99487; recombinant PAFAH2, FP-rhodamine activity probe, fluorescence polarization; inhibition, % at 3.39 µM; hit rate 0.99% among 340,000;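 active = inhibition above the mean over all tested compounds plus 3 SD, cut at about 30% in these data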;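 also: inhibitors block probe labeling of enzyme so polarization drops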
ZTA counter: counter-screen for EBNA-1 inhibitors: inhibitors of Epstein-Barr virus ZTA | ZTA-DNA binding, fluorescence polarization | inhibition, % at 11 µM | hit rate 0.15% among 320,000; in the data active = inhibition above about 33%
PAFAH1B2 inh: PAFAH1B2 (human) inhibition. recombinant PAFAH1B2, FP-rhodamine activity probe, fluorescence polarization. inhibition, % at 3.39 µM. hit rate 1.2% among 340,000;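 active = inhibition above the mean of all tested compounds plus 3 SD, cut at about 24% in these data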
Target sequence (P68402 whole entry, looked up): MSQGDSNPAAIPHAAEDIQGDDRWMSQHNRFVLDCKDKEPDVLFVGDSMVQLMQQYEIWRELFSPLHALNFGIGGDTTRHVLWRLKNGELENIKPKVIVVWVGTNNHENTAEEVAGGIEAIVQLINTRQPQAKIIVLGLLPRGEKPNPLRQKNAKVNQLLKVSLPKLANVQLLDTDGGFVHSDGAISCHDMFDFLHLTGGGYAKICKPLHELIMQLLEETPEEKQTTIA
pPAFAH FP inh: inhibitors of human plasma PAF acetylhydrolase (pPAFAH); recombinant pPAFAH, FP-rhodamine probe fluorescence polarization; inhibition, % at 3.39 µM; hit rate 1.5% among 330,000;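 active = inhibition above the mean inhibition across the screen plus 3 SD, cut at about 25% in these data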;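 also: inhibitors block binding of the rhodamine activity-based probe so polarization drops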
Target sequence (Q13093 whole entry, looked up): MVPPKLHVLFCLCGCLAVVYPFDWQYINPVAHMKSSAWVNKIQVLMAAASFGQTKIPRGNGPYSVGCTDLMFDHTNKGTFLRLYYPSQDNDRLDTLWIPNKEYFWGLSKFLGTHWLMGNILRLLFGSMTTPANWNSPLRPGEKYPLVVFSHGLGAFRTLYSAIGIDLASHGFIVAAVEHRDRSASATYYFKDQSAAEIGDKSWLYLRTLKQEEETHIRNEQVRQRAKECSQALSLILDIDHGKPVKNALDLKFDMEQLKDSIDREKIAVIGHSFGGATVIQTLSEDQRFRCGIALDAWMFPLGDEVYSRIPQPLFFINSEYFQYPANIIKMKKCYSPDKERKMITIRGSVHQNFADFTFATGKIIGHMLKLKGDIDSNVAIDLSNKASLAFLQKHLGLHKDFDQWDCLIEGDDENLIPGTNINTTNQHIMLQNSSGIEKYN
PAFAH1B3 inh: PAFAH1B3 (human) inhibition. AID 492972. inhibition, % at 3.39 µM. Q15102. recombinant PAFAH1B3, FP-rhodamine probe, fluorescence polarization. hit rate 0.28% among 340,000;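 active = inhibition above the screen-wide average of all tested compounds plus 3 SD, cut at about 25% in these data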
EBNA-1 inhibitor: blocks EBNA-1 binding to DNA; EBNA-1 DNA binding, fluorescence polarization; inhibition, % at 14.8 µM; hit rate 0.34% among 300,000; AID 1950; in the data active = inhibition above about 28%
PAFAH2 FP conf: confirmation of human PAFAH2 inhibitors; shares compounds with PAFAH2 inh; recombinant PAFAH2, FP-rhodamine activity probe, fluorescence polarization; inhibition, % at 3.39 µM; hit rate 65% among 2,300;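 active = mean inhibition over three repeats above a set limit taken from the earlier primary screen, cut at about 30% in these data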;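 also: inhibitor blocks binding of rhodamine activity probe so polarization falls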
Each line names hits and unclear results; the compound was inactive in the other large screens (follow-up assays come after a bar, where shown).

O=C(NCc1ccc(F)cc1)C(=O)NCC1OCCN1C(=O)c1cccs1 (centres undefined)	none
CC(=O)C(C(c1ccccc1)N1CCCc2ccccc21)N1CCOCC1 (centres undefined)	none (no result: ZTA counter, pPAFAH FP inh, EBNA-1 inhibitor)
Cc1ccc(Nc2nc(N)nc(CSC(=S)N3CCOCC3)n2)c(C)c1	PAFAH2 inh 45.7 | PAFAH2 FP conf 41.6
COc1cc(OC)nc(Oc2cccc(Cl)c2C)n1	none (no result: PAFAH2 inh, PAFAH1B2 inh, PAFAH1B3 inh)
CNc1ccc(C(=O)OCC(=O)Nc2ccnn2C(C)C)cc1[N+](=O)[O-]	PAFAH2 inh 60 (no result: EBNA-1 inhibitor) | PAFAH2 FP conf 46
COc1cc(/C=N/n2c(COc3ccccc3)n[nH]c2=S)cc(Br)c1O	PAFAH2 inh 52 | PAFAH2 FP conf 38
COc1ccc(C(=O)OCC(=O)Nc2ccc3c(c2)OCCO3)c(OC)c1	PAFAH2 inh 55 (no result: EBNA-1 inhibitor) | PAFAH2 FP conf 50
CC(C)c1ccc(NC(=O)COC(=O)C2CCCCC2)cc1	PAFAH2 inh 45 (no result: EBNA-1 inhibitor) | PAFAH2 FP conf inactive
Cc1ccc(NC(=O)COC(=O)/C=C/c2ccccc2)cc1S(=O)(=O)N1CCOCC1	PAFAH2 inh 58 | PAFAH2 FP conf 34
O=c1cc(-c2ccco2)nc(SCc2cccc(Cl)c2)[nH]1	PAFAH2 inh 32.1 | PAFAH2 FP conf inactive
CC(O)CNC(=O)Cc1cc(=O)[nH]c(=O)[nH]1 (centres undefined)	none
COc1ccc(NC(=O)COC(=O)c2ccccc2SCC(=O)N2CCCC2)cc1	PAFAH2 inh 61 | PAFAH2 FP conf 62
Cc1nn(CC(=O)Nc2ccc(C(=O)N3CCCC3)cc2)c(=O)c2ccccc12	none
COc1ccc(C(=O)OCC(=O)NC23CC4CC(CC(C4)C2)C3)c(OC)c1OC	PAFAH2 inh 86.4 (no result: EBNA-1 inhibitor) | PAFAH2 FP conf 85.6
C=CCn1c(SCC(=O)N(C)CC(=O)Nc2ccc(C)cc2)nnc1-c1ccncc1	none (no result: ZTA counter, EBNA-1 inhibitor)
Cc1ccc(C(=O)OCC(=O)NCCc2ccccc2)cc1C	PAFAH2 inh 57 (no result: EBNA-1 inhibitor) | PAFAH2 FP conf 33
COCCN(C(=O)c1cc(Cl)ccn1)c1c(N)n(Cc2ccccc2)c(=O)[nH]c1=O	none (no result: EBNA-1 inhibitor)
O=C(Nc1cc(S(=O)(=O)N2CCCC2)ccc1Cl)c1cc(F)c(F)c(F)c1F	none (no result: ZTA counter, EBNA-1 inhibitor)
CN(C(=O)COC(=O)c1cc(-c2ccc(Cl)s2)nc2ccccc12)C1CCS(=O)(=O)C1 (centres undefined)	none
CN(C(=O)COC(=O)c1ccc2c(c1)NC(=O)CS2)C1CCS(=O)(=O)C1 (centres undefined)	none
CC1=NN(c2ccc(C)cc2)C(=O)/C1=C/c1ccc(-c2cc([N+](=O)[O-])ccc2O)o1	PAFAH2 inh 34 (no result: ZTA counter, pPAFAH FP inh, EBNA-1 inhibitor) | PAFAH2 FP conf inactive
O=C(CSCC(=O)Nc1nccs1)Nc1ccccc1	none
O=C(OCc1ccccc1)c1ccc(NCc2cc(O)ccc2O)cc1	PAFAH2 inh 71.7 (no result: ZTA counter, pPAFAH FP inh, EBNA-1 inhibitor) | PAFAH2 FP conf 56.7
O=c1oc(-c2ccccc2)nc2sc3c(c12)CCCC3	PAFAH2 inh 49 | PAFAH2 FP conf 37
Cc1ccc(-n2ncc(C(=O)N3CCc4ccccc4C3)c2NC(=O)c2ccco2)cc1C	PAFAH2 inh 35 | PAFAH2 FP conf inactive
O=C(c1ccc(F)cc1)N1CCC(C(=O)N2CCN(c3ncccn3)CC2)CC1	none (no result: ZTA counter, EBNA-1 inhibitor)
COc1cc(C(=O)OCC(=O)NC2CCCCCC2)ccc1OCC(C)C	PAFAH2 inh 88.1 | PAFAH2 FP conf 82.8
Cn1ccc(C(=O)OCC(=O)Nc2ccccc2Cl)n1	PAFAH2 inh 39 (no result: ZTA counter, pPAFAH FP inh, EBNA-1 inhibitor) | PAFAH2 FP conf inactive
Cc1ccc(S(=O)(=O)N2CCN(S(=O)(=O)N3CCC(C)CC3)CC2)cc1C	none
CNC(=O)c1ccsc1NC(=O)CS(=O)(=O)c1ccc(Cl)cc1	none
CCN(c1ccccc1)c1nc(=O)c2cccnc2s1	none
CN(C)c1nc(Oc2ccc(C(=O)OCC(=O)Nc3ccccc3)cc2)nc(N(C)C)n1	PAFAH2 inh 90 | PAFAH2 FP conf 76
COC(=O)c1c(-c2c(Cl)cccc2Cl)noc1NC(=O)NN1CCCCC1	PAFAH2 inh 75 | PAFAH2 FP conf 68
Cc1ccc(C(=O)OCC(=O)NC2CC2)cc1S(=O)(=O)N1CCOCC1	PAFAH2 inh 51 (no result: EBNA-1 inhibitor) | PAFAH2 FP conf 32
CCOc1ccc(C(=O)OCC(=O)Nc2cccnc2Cl)cc1OCC	PAFAH2 inh 74 (no result: ZTA counter, EBNA-1 inhibitor) | PAFAH2 FP conf 58
CC1CCCCC1NC(=O)COC(=O)c1ccc2c(c1Cl)C(=O)c1ccccc1C2=O (centres undefined)	PAFAH2 inh 53.9 | PAFAH2 FP conf 54.9
COc1ccc(C(=O)NC(=O)COC(=O)c2ccc3ncsc3c2)cc1	none (no result: PAFAH2 inh, PAFAH1B2 inh, PAFAH1B3 inh)
CC(=O)c1ccccc1NC(=O)COC(=O)/C=C/c1cccs1	PAFAH2 inh 53 | PAFAH2 FP conf 39
O=C(COC(=O)/C=C/c1ccco1)NCc1ccccc1	none
C/C(CC(=O)Nc1ccc(N(C)C)cc1)=N\NC(=O)Cc1csc(N)n1	PAFAH2 inh 49.1 | PAFAH2 FP conf inactive
Cc1cnc(CN(C)C(=O)c2ccc3oc(Cc4ccccc4)nc3c2)[nH]1	none
O=C(Oc1ccc(-c2csnn2)cc1)C1CC1	PAFAH2 inh 75 | PAFAH2 FP conf 76
CC1CCN(C(=O)COC(=O)c2cc3ccccc3oc2=O)CC1	none (no result: ZTA counter, EBNA-1 inhibitor)
CC(C)Cc1nc2sc3c(=O)n(N)cnc3c2c2c1COC(C)(C)C2	none
O=C(COC(=O)c1ccc(F)c(S(=O)(=O)N2CCOCC2)c1)NC1CC1	none (no result: EBNA-1 inhibitor)
OCC1OC(n2cnc3c(SCc4ccccc4)nc(F)nc32)C(O)C1O (centres undefined)	none (no result: ZTA counter, pPAFAH FP inh, EBNA-1 inhibitor)
O=C(COC(=O)c1ccccc1F)Nc1ccc2c(c1)OCCO2	PAFAH2 inh 70 (no result: ZTA counter, pPAFAH FP inh, EBNA-1 inhibitor) | PAFAH2 FP conf 52
COc1cc(C(=O)NCC(=O)NCC2COc3ccccc3O2)cc(OC)c1OC (centres undefined)	none
COc1cccc(C(=O)OCn2nnc3ccccc3c2=O)c1OC	PAFAH2 inh 50 | PAFAH2 FP conf 45
CCc1ccc(OCC(=O)Nc2ccc(S(=O)(=O)Nc3ccccn3)cc2)cc1	none
CCOc1ccc(C(=O)OCC(=O)NC2CCCCCCC2)cc1	PAFAH2 inh 93.0 (no result: EBNA-1 inhibitor) | PAFAH2 FP conf 85.7
CN(C)S(=O)(=O)c1cc(NC(=O)COC(=O)c2ccc3c(c2)OCO3)ccc1Cl	PAFAH2 inh 57 | PAFAH2 FP conf 78
CN(C)C(=O)CSc1nc(-c2ccccc2)nc2c1CCCC2	none
Cc1c(Br)c([N+](=O)[O-])nn1C(C)C(=O)N1CCc2ccccc2C1 (centres undefined)	none
O=c1[nH]nc(-c2n[nH]c(=O)o2)o1	none (no result: ZTA counter, pPAFAH FP inh, EBNA-1 inhibitor)
COc1ccccc1NC(=O)c1ccccc1NS(C)(=O)=O	none
Cc1ccccc1-c1nc2sc3c(c2c(=O)o1)CCC3	PAFAH2 inh 76 | PAFAH2 FP conf 80
Cc1ccc(CN2C(=O)N/C(=C\c3ccc(-c4ccc(C(=O)O)cc4C)o3)C2=O)cc1	none
CC1(C)C2CCC(C2)C1(C)NC(=O)CNCC1CCCCC1 (centres undefined)	none
